Test results published in the antibiotic and cytotoxicity screens of Wong et al. (2023).
Among all 39,000 compounds or so, about 3,300 (8.5%) were called active. Only a selection was taken, and actives are over-represented in it overall.

test system: HepG2; assay: cytotoxicity call (relative viability < 0.9); settings: 10 µM

SMILES	cytotoxicity call
C[C@H](CO)N1C[C@H](C)[C@H](CN(C)C(=O)Nc2ccc(F)cc2)OCCCC[C@H](C)Oc2ccc(NS(=O)(=O)c3ccc(Cl)cc3)cc2C1=O	active
Cc1ccc(S(=O)(=O)N(C)C[C@@H]2OCCCC[C@@H](C)Oc3ccc(NC(=O)C4CCCCC4)cc3C(=O)N([C@H](C)CO)C[C@H]2C)cc1	inactive
C[C@@H]1CN([C@H](C)CO)C(=O)c2cccc(NC(=O)c3ccc(-c4nccs4)cc3)c2O[C@H]1CN(C)Cc1ccc(C(=O)Nc2ccccc2N)cc1	inactive
C[C@@H]1CCCCO[C@@H](CN(C)C(=O)Nc2cccc3ccccc23)[C@H](C)CN([C@@H](C)CO)C(=O)c2cc(NS(=O)(=O)c3ccccc3)ccc2O1	inactive
Cc1ccc(-c2ccc3c(c2)O[C@@H](CN(C)C(=O)Nc2ccc(C(F)(F)F)cc2)[C@@H](C)CN([C@H](C)CO)S3(=O)=O)cc1	active
C[C@H](CO)N1C[C@H](C)[C@H](CN(C)C(=O)Nc2cccc3ccccc23)OCCCC[C@H](C)Oc2ccc(NS(=O)(=O)c3cccs3)cc2C1=O	inactive
C[C@@H]1CN([C@H](C)CO)C(=O)c2cc(NC(=O)Nc3ccc4c(c3)OCO4)ccc2O[C@@H](C)CCCCO[C@@H]1CN(C)S(=O)(=O)c1ccccc1	inactive
O=C(C[C@@H]1C=C[C@H](NC(=O)c2ccc(F)cc2)[C@H](CO)O1)NCc1ccncn1	inactive
CCOC(=O)OC[C@@H]1[C@@H]2NC(=O)N(C)[C@@]1(COC(=O)NCCCCCC(=O)NO)Oc1ccccc12	inactive
C[C@H]1CCCCO[C@H](CN(C)S(=O)(=O)c2cccs2)[C@@H](C)CN([C@@H](C)CO)C(=O)c2cc(NS(C)(=O)=O)ccc2O1	inactive
CC(C)CC#Cc1ccc2c(c1)O[C@@H](CN(C)C(=O)Cc1ccncc1)[C@@H](C)CN([C@@H](C)CO)S2(=O)=O	inactive
COc1ccc(C#Cc2ccc3c(c2)[C@]2(C(=O)N3)[C@H](c3ccccc3OCCO)N3[C@H](c4ccccc4)[C@H](c4ccccc4)OC(=O)[C@H]3[C@@H]2C(=O)N2CCN(c3ncccn3)CC2)cc1	active
C[C@H](CO)N1C[C@H](C)[C@@H](CN(C)C(=O)Nc2ccc3c(c2)OCO3)Oc2c(NC(=O)C3CCOCC3)cccc2C1=O	inactive
Cn1cnc(S(=O)(=O)N2C[C@H](O)COC[C@H]3O[C@H](CC(=O)NCc4ccc(F)cc4)CC[C@@H]32)c1	inactive
O=C1c2c(O)ccc(O)c2C(=O)c2c(NCCNCCO)ccc(NCCNCCO)c21	active
C[C@@H]1CN([C@@H](C)CO)C(=O)c2cccc(NC(=O)c3ccc(-c4nccs4)cc3)c2O[C@@H]1CN(C)Cc1ccc(C(=O)Nc2ccccc2N)cc1	active
CC(C)NC(=O)N(C)C[C@H]1Oc2ccc(NC(=O)CCN3CCOCC3)cc2C(=O)N([C@H](C)CO)C[C@H]1C	inactive
C[C@@H]1CCCCO[C@H](CN(C)C(=O)Nc2ccc3c(c2)OCO3)[C@@H](C)CN([C@H](C)CO)C(=O)c2cc(NC(=O)c3ccccc3)ccc2O1	inactive
C[C@@H]1CCCCO[C@H](CN(C)CC2CCCCC2)[C@@H](C)CN([C@H](C)CO)C(=O)c2cc(NC(=O)Nc3ccc(F)cc3)ccc2O1	inactive
Cc1ccc(S(=O)(=O)N(C)C[C@H]2Oc3ncc(C#CCC(C)C)cc3C(=O)N([C@@H](C)CO)C[C@@H]2C)cc1	inactive
COc1ccc(-c2nc(-c3ccc(C)cc3C)cs2)cc1	inactive
N#CCC(=O)N1CCSCC1	inactive
CN(C)CCN1C[C@@H]2CN(C(=O)[C@H]3CCOC3)C[C@H]2C1=O	inactive
C[C@@H]1CN([C@@H](C)CO)C(=O)Cc2cc(NS(=O)(=O)c3ccc(Cl)cc3)ccc2O[C@@H]1CN(C)C	inactive
C[C@@H]1CN([C@H](C)CO)C(=O)Cc2cc(NC(=O)Nc3cccc4ccccc34)ccc2O[C@H]1CN(C)Cc1ccc(C(=O)Nc2ccccc2N)cc1	inactive
C[C@@H]1CN([C@H](C)CO)C(=O)c2c(c3ccccc3n2C)-c2ccccc2CO[C@H]1CN(C)Cc1ccc(Cl)c(Cl)c1	inactive

SMILES	cytotoxicity call
CN(C)S(=O)(=O)N(C)c1ccccc1	inactive
Cc1ccc(S(=O)(=O)Nc2ccc3c(c2)C(=O)N([C@@H](C)CO)C[C@@H](C)[C@@H](CN(C)C(=O)Nc2ccccc2)OCCCC[C@H](C)O3)cc1	inactive
C[C@@H]1CCCCO[C@H](CN(C)S(=O)(=O)c2ccc(F)cc2)[C@@H](C)CN([C@H](C)CO)C(=O)c2cc(NS(=O)(=O)c3ccc(Cl)cc3)ccc2O1	inactive
COc1ccc(-c2cnc3c(c2)C(=O)N([C@@H](C)CO)C[C@@H](C)[C@H](CN(C)S(=O)(=O)c2ccc(OC)cc2)O3)cc1	inactive
O=C(C[C@@H]1C[C@H]2c3cc(NC(=O)c4ccc5c(c4)OCO5)ccc3O[C@H]2[C@@H](CO)O1)NCc1ccccn1	inactive
COc1ccc(NC(=O)N(C)C[C@@H]2OCCCC[C@@H](C)Oc3ccc(NS(=O)(=O)c4ccc(OC)cc4)cc3C(=O)N([C@@H](C)CO)C[C@@H]2C)cc1	inactive
CO[C@H]1CN(C)C(=O)c2ccc(NC(=O)C3CC3)cc2OC[C@@H](C)N(C(=O)CN2CCOCC2)C[C@H]1C	inactive
CC(C)NC(=O)Nc1ccc2c(c1)C(=O)N([C@H](C)CO)C[C@@H](C)[C@@H](CN(C)Cc1ccc(C(F)(F)F)cc1)OCCCC[C@@H](C)O2	inactive
C[C@@H]1CN([C@@H](C)CO)C(=O)c2cc(NC(=O)c3ccccc3)ccc2O[C@@H](C)CCCCO[C@@H]1CN(C)C(=O)Nc1ccc(C(F)(F)F)cc1	active
C[C@H](CO)N1C[C@H](C)[C@H](CN(C)S(=O)(=O)c2cn(C)cn2)Oc2c(NS(=O)(=O)c3cn(C)cn3)cccc2C1=O	inactive
C[C@H](CO)N1C[C@H](C)[C@H](CN(C)C(=O)CN(C)C)Oc2cc(C#CCC3CCCC3)ccc2S1(=O)=O	inactive
C[C@H](CO)N1C[C@H](C)[C@H](CN(C)Cc2ccc(C(F)(F)F)cc2)OCCCC[C@H](C)Oc2ccc(NS(=O)(=O)c3ccccc3)cc2C1=O	active
CS(=O)(=O)N1CCc2ccc(N)cc2C1	inactive
CC(C)NC(=O)Nc1ccc2c(c1)CC(=O)N([C@@H](C)CO)C[C@@H](C)[C@@H](CN(C)S(=O)(=O)c1ccc(Cl)cc1)O2	inactive
CNC(=O)Nc1ccc(-c2nc(N3C[C@H]4CC[C@@H](C3)O4)c3cnn(C4CCC5(CC4)OCCO5)c3n2)cc1	inactive
C[C@@H]1CCCCO[C@@H](CN(C)Cc2ccc(Cl)c(Cl)c2)[C@@H](C)CN([C@H](C)CO)C(=O)c2cc(NC(=O)CCC(F)(F)F)ccc2O1	inactive
CO[C@@H](CN(C)S(=O)(=O)c1cccc(Cl)c1)[C@@H](C)CN([C@@H](C)CO)S(=O)(=O)c1cccc(Cl)c1	inactive
C[C@H](CO)N1C[C@H](C)[C@@H](CN(C)Cc2ccc(Oc3ccccc3)cc2)Oc2c(NC(=O)C3CCCCC3)cccc2C1=O	active
O=C(Cn1cc([N+](=O)[O-])cn1)n1cccn1	inactive
O=C(C[C@@H]1CC[C@@H]2[C@H](COC[C@H](O)CN2C(=O)Nc2cccc(F)c2)O1)NCCCN1CCOCC1	inactive
Cc1noc(C)c1NC(=O)Nc1ccc2c(c1)CC(=O)N([C@H](C)CO)C[C@@H](C)[C@@H](CN(C)Cc1ccc(C(=O)Nc3ccccc3N)cc1)O2	inactive
Cc1ccc(S(=O)(=O)Nc2ccc3c(c2)C(=O)N([C@H](C)CO)C[C@@H](C)[C@H](CN(C)Cc2ccc(Oc4ccccc4)cc2)O3)cc1	active
C[C@@H]1CN([C@@H](C)CO)C(=O)c2cc(NC(=O)Nc3ccc(C(F)(F)F)cc3)ccc2O[C@H]1CN(C)C(=O)Nc1ccc(C(F)(F)F)cc1	inactive
C[C@@H]1CN([C@H](C)CO)C(=O)c2cccc(NS(=O)(=O)c3cccs3)c2O[C@@H]1CN(C)Cc1ccncc1	inactive
O=C(CCCN1CCN(c2ccccn2)CC1)c1ccc(F)cc1	inactive
Cc1noc(C)c1NC(=O)N(C)C[C@@H]1Oc2ccc(NC(=O)CCCN(C)C)cc2C(=O)N([C@@H](C)CO)C[C@@H]1C	inactive

SMILES	cytotoxicity call
CC(C)(N)c1cc(C(=O)N[C@@H]2CCc3ccc(Oc4ccnc5c4CCC(=O)N5)cc3C2)cc(C(F)(F)F)c1	active
COc1ccc(S(=O)(=O)N(C)C[C@H]2OCCCC[C@H](C)Oc3ccc(NC(=O)NC4CCCCC4)cc3C(=O)N([C@H](C)CO)C[C@@H]2C)cc1	inactive
CC[n+]1oc(-c2ccccc2)cc1C	active
O=C1O[C@H](c2ccccc2)[C@H](c2ccccc2)N2[C@H]1[C@@H](C(=O)Nc1nc3ccccc3s1)[C@]1(C(=O)Nc3ccc(C#CC4(O)CCCCCC4)cc31)[C@H]2c1ccccc1OCCO	inactive
O=C(N[C@@H]1CC[C@H](CCNS(=O)(=O)c2ccccc2)O[C@@H]1CO)c1cnccn1	inactive
CN(C)CC#Cc1ccc([C@@H]2[C@@H](CO)N3C(=O)CN(C(=O)c4cccnc4)C[C@@H]23)cc1	inactive
C=CC[C@@H](CC(=O)N[C@H](CO)Cc1ccccc1)C(=O)NC[C@H](OC(=O)[C@@H](CC=C)Cc1ccc(F)cc1)c1ccccc1	active
COc1ccc(NC(=O)Nc2ccc3c(c2)C(=O)N([C@H](C)CO)C[C@@H](C)[C@H](CN(C)S(=O)(=O)c2ccc(C)cc2)OCCCC[C@H](C)O3)cc1	active
C[C@@H]1CN([C@H](C)CO)C(=O)c2cc(NS(=O)(=O)c3cccs3)ccc2O[C@@H](C)CCCCO[C@@H]1CN(C)Cc1ccc(C(F)(F)F)cc1	inactive
C[Si](C)(C)O[Si](C)(C)O[Si](C)(C)C	inactive
CCC[C@@H](O)C#Cc1cnc2c(c1)C(=O)N([C@H](C)CO)C[C@H](C)[C@H](CN(C)S(=O)(=O)c1ccccc1)O2	inactive
Cc1ccc(S(=O)(=O)N(C)C[C@@H]2Oc3c(NC(=O)Nc4ccc(C(F)(F)F)cc4)cccc3C(=O)N([C@@H](C)CO)C[C@H]2C)cc1	inactive
CNC[C@@H]1Oc2ccc(NC(=O)CCN3CCOCC3)cc2CC(=O)N([C@@H](C)CO)C[C@H]1C	inactive
O=C(Cc1ccncc1)NCC[C@@H]1CC[C@H](NC(=O)C2CCOCC2)[C@H](CO)O1	inactive
COCC#Cc1ccc([C@@H]2[C@H]3CN(C(=O)c4ccncc4)CC(=O)N3[C@H]2CO)cc1	inactive
C[C@H](CO)N1C[C@H](C)[C@@H](CN(C)C(=O)c2cc(Cl)cc(Cl)c2)OCc2ccccc2-c2c(n(C)c3ccccc23)C1=O	active
OC[C@H]1O[C@@H](n2cnc3c(NC4CCCC4)ncnc32)[C@H](O)[C@@H]1O	inactive
C[C@@H]1CN([C@@H](C)CO)C(=O)c2cccc(NC(=O)Nc3ccc(C(F)(F)F)cc3)c2O[C@@H]1CN(C)S(C)(=O)=O	inactive
Cc1noc(C)c1S(=O)(=O)Nc1ccc2c(c1)C(=O)N([C@H](C)CO)C[C@@H](C)[C@@H](CN(C)S(=O)(=O)c1ccccc1)O2	inactive
COC1OC2OC3(C)CCC4C(C)CCC(C1C)C24OO3 (stereo not drawn)	inactive
O=C(C[C@@H]1CC[C@@H]2[C@H](COC[C@H](O)CN2S(=O)(=O)c2ccc(Oc3ccccc3)cc2)O1)NC1CCC1	inactive
O=C(C[C@H]1CC[C@@H](NC(=O)CN2CCOCC2)[C@@H](CO)O1)NC1CCC1	inactive
CN1CCCN=C1C=Cc1cccs1.O=C(O)c1cc2ccccc2c(Cc2c(O)c(C(=O)O)cc3ccccc23)c1O	inactive
O[C@@H]1Cc2ccccc2[C@H]1O	inactive
COc1ccc(C(=O)Nc2ccc3c(c2)C(=O)N(C)[C@H]2CC[C@H](CC(=O)NCC4CC4)O[C@@H]2CO3)cc1	inactive
C[C@H](CO)N1C[C@H](C)[C@H](CN(C)C(=O)NC2CCCCC2)OCc2ccccc2-c2c(n(C)c3ccccc23)C1=O	active
